Smad3 FoxH1 inh: Smad3 (human) transcription factor binding inhibition; TR-FRET Smad3/Dy647-FoxH1 peptide binding, europium anti-His; inhibition, % at 25 µM; actives 0.29% (n = 88,000);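 active = compounds that reduce the energy-transfer binding signal between the protein and its labelled peptide by more than half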;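 note: 0% = Smad3 plus labelled peptide maximal FRET and 100% = peptide-only background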
ERb coact inh: blocks coactivator binding to human estrogen receptor beta; Q92731; TR-FRET ER-beta LBD / SRC1-Cy5 peptide binding; receptor agonist-loaded with 1 µM estradiol; inhibition, % at 25.6 µM; actives 1.3% (n = 86,000); AID 633;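 active = compounds whose percent inhibition of the receptor-coactivator binding signal exceeds about 50% in the single-dose screen, limit read from the data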;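 note: 0% = receptor plus peptide wells without compound and 100% = peptide-only wells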
ERa coact inh: ER-alpha (human) coactivator binding inhibition | inhibition, % at 25.6 µM | P03372 | TR-FRET ER-alpha LBD / SRC-1 peptide, estradiol-bound | actives 1.7% (n = 86,000); in the data active = inhibition above about 50%;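 note: 0% = receptor plus peptide control and 100% = peptide only without receptor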
Target sequence (P03372 whole entry, looked up, the tested form may be a part): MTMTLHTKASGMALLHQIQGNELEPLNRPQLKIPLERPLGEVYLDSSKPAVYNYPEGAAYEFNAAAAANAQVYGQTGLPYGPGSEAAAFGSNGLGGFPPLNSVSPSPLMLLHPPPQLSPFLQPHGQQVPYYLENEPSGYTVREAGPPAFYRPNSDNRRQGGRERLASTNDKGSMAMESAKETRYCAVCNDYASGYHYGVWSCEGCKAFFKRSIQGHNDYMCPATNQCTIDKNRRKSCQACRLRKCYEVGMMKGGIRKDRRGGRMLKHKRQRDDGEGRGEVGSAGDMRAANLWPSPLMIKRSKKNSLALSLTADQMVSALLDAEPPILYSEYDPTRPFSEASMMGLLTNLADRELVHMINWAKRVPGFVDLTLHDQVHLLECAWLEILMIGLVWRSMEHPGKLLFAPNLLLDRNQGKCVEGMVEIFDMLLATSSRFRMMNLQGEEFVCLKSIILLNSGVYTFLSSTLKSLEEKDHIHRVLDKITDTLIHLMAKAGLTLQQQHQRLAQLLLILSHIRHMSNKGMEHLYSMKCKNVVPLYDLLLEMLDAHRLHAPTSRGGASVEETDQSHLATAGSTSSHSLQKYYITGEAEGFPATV
ERa SRC1 pot: ER-alpha (human) coactivator binding potentiation; P03372; TR-FRET ERalpha-LBD/SRC-Cy5 coactivator binding, 2 h; 100 = basal binding, no effect; coactivator binding (% of control), % at 25.6 µM; actives 1.3% (n = 86,000); in the data active = activity above about 200%;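 note: binding measured in presence of low estradiol as agonist stimulus; 0% = peptide alone without receptor and 100% = receptor with peptide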
MRP-1 activ: activates MRP-1; H69AR cells + doxorubicin, viability rescue, CellTiter-Glo; viability increase, % at 10 µM; actives 0.61% (n = 140,000);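 active = viability gain under doxorubicin at or above a set limit, the compound median plus 3 SD, cut at about 4.7% in these data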;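 note: MRP-1 overexpressing cells given doxorubicin 25 µM after compound pretreatment; 18-22 h compound pretreatment then 72 h with doxorubicin before readout; 0% = doxorubicin-only wells and 100% = vehicle-treated cells without doxorubicin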
MRP resist rev: compounds reversing MRP-mediated drug resistance; H69AR cells + 2 uM doxorubicin, CellTiter-Glo, 72 h; differential viability (reversal), % at 10 µM; actives 0.04% (n = 85,000); AID 602;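 active = viability drop by adding the cancer drug above about 55%, with treated viability meeting a 40% cutoff, limit read from the data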;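 note: viability without doxorubicin minus viability with 2 µM doxorubicin for each compound; larger differential means the compound sensitizes cells more to doxorubicin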
* = called active by the depositor; x = no result given; [ ] = dose if it differs, or a comment. Only some compounds are listed: those with a hit (about 2.9% of all), similar ones and a draw of the others.

SMILES	Smad3 FoxH1 inh	ERb coact inh	ERa coact inh	ERa SRC1 pot	MRP-1 activ	MRP resist rev
CSCCC(NC(=O)c1ccc(Cl)cc1)C(=O)OCC(=O)c1ccc[nH]1 (centres undefined)	x	x	x	x	0.3	x
COC(=O)c1ccc(Cn2nc(C)c(Br)c2C)cc1	2.0	65.7*[fluorescence artefact?]	-5.1	101.6	-0.8	10.1
Fc1ccc(CNc2nc3ccccc3n3cnnc23)cc1	10.5	1.4	83.8*	305.8*[fluorescence artefact?]	-0.9	2.9
O=c1c2c([nH]c3ccccc13)C(=C1CCCC1)CC2	7.2	84.1*	76.7*[fluorescence artefact?]	21.7	-0.3	-3.8
CCOC(=O)C(C)Sc1cc(CS(=O)(=O)c2ccccc2)nc(-c2ccccc2)n1 (centres undefined)	x	x	x	x	-1.4	x
Cn1c(COc2ccccc2)nnc1SCc1nc2ccccc2[nH]1	94.0*	0.3	0.8	119.8	0.1	10.7
CCc1ccc2nc(N3C(=O)c4oc5ccccc5c(=O)c4C3c3ccc(OC)c(OC)c3)sc2c1 (centres undefined)	x	x	x	x	-4.3	x
NC(=O)C[C@H](N)C(N)=O	1.3	x	x	x	x	x
O=C(O)[C@@H]1[C@H](C(=O)Nc2ncccn2)[C@@H]2C=C[C@H]1O2	-0.9	x	x	x	x	x
Cc1ccc(-c2nn(CC(=O)Nc3ccc4c(c3)nc3n4CCOC3)c(=O)c3ccccc23)cc1	-179.7	54.3*[fluorescence artefact?]	66.8*[fluorescence artefact?]	165.2	-0.1	6.0
O=C(Cn1c(=O)n(Cc2ccco2)c(=O)c2c3c(sc21)CCCCC3)Nc1ccccc1	4.1	80.2*	73.3*	56.1	0.1	-2.9
N#Cc1nc(COc2cccc(Cl)c2)oc1N1CCCC1	-1.0	-5.3	0.4	95.5	-2.1	11.0
Cc1c(Cc2ccccc2)sc(NC(=O)/C=C/c2cccc3ccccc23)c1C(N)=O	x	x	x	x	-4.4	x
CCOC(=O)c1ccc(NC(=O)CSc2nc(C)cc(=O)[nH]2)cc1	0.3	83.5*[fluorescence artefact?]	89.6*	24.4	-2.0	27.1
CCOC(=O)c1csc(NC(=O)c2ccc(OC)c(OC)c2)n1	1.5	-3.4	-24.4	278.8*[fluorescence artefact?]	-3.7	4.7
CCCCN(C(=O)Cc1cccs1)c1nnc(-c2cccnc2)s1	14.1	-13.9	-17.4	90.7	5.8*	22.0
CCOC(=O)c1ccc(N2C(=O)c3n[nH]c(C)c3C2c2ccc(OC)cc2)cc1 (centres undefined)	8.1	-7.4	98.8*[fluorescence artefact?]	110.1	0.3	11.6
CS(=O)(=O)N1CCN(c2ccccc2NC(=O)Cc2ccc(Cl)cc2)CC1	-7.2	1.0	-4.8	947.9*[fluorescence artefact?]	-2.6	-8.7
CCOC(=O)c1sc(=NC(=O)c2ccc(OC)c(OC)c2)n(C)c1C	-125.9	29.4	-53.5	429.2*[fluorescence artefact?]	-4.3	-8.4
O=C(CCN1CCOCC1)Nc1ccc(F)cc1F	-8.0	x	x	x	x	x
O=C(Nc1nc(-c2cccs2)cs1)c1ccc(S(=O)(=O)N2CCCCC2)cc1	-7.1	-4.4	-2.2	234.9*	-2.5	-4.8
COc1ccc(NC2CC(=O)N(CCc3ccccc3)C2=O)cc1 (centres undefined)	-18.0	1.4	-0.3	107.6	-2.8	6.0
Cc1c(NC(=O)c2ccccc2NS(=O)(=O)c2ccc(Br)cc2)c(=O)n(-c2ccccc2)n1C	2.9	-5.5	9.9	98.5	5.3*	-10.4
c1ccc(/C(=N\Nc2nc3ccccc3s2)c2ccccn2)cc1	19.7	x	x	x	x	x
CC(C)(C)C1CCc2c(sc(NC(=O)c3cccs3)c2C(=O)N2CCCCC2)C1 (centres undefined)	-3.4	-4.5	0.6	98.1	5.0*	-18.3
SMILES	Smad3 FoxH1 inh	ERb coact inh	ERa coact inh	ERa SRC1 pot	MRP-1 activ	MRP resist rev
O=C(Cc1cccs1)Nc1cccc(C(=O)Nc2ccco2)c1	6.0	-1.9	-1.0	102.7	-0.9	7.9
Nc1ccc2nc(-c3cc(Cl)c(N)c(Cl)c3)[nH]c2c1	22.0	47.4	95.4*[fluorescence artefact?]	3.6	-5.1	-17.8
Cc1ccc2cc3c(N)[nH]nc3nc2c1	x	x	x	x	-3.8	x
CCN(CC)C(=O)C(=O)c1c(-c2ccccc2)[nH]c2ccccc12	x	x	x	x	23.1*	x
Cc1ccc(-c2nn(CC(=O)NCc3cc(-c4nn(C)c(=O)c5ccccc45)ccc3C)c(=O)c3ccccc23)cc1	-59.3	64.5*[fluorescence artefact?]	87.9*[fluorescence artefact?]	66.5	-3.0	0.6
O=C(c1cc2nc3c(c(C(F)(F)F)n2n1)CCc1ccccc1-3)N1CCN2CCCC2C1 (centres undefined)	8.9	-6.2	-9.7	116.8	x	6.6
CCCn1nc(C(=O)OCC(=O)c2ccc3c(c2)NC(=O)CO3)c2ccccc2c1=O	-76.0	24.4	73.3*	167.0	-0.9	5.6
Cc1ccc(CCNC(=O)c2coc3nc4ccccc4nc23)cc1	8.2	-5.5	-23.9	290.0*[fluorescence artefact?]	2.1	-12.8
O=C(CSc1ncn[nH]1)Nc1ccc(Br)cc1F	3.7	4.5	1.2	125.5	7.0*	-9.9
c1ccc(-c2nn3c(-c4ccncc4)nnc3s2)nc1	6.4	25.5	57.6*[fluorescence artefact?]	39.9	x	-15.0
COc1cc2c3nnc(-c4ccc(F)cc4)c-3cn(Cc3ccc(F)cc3)c2cc1OC	-12.3	32.3	24.3	481.1*[fluorescence artefact?]	-6.0	-1.0
O=S(=O)(Nc1ccc(N2CCOCC2)cc1)c1cccs1	12.5	75.6*[fluorescence artefact?]	97.1*[fluorescence artefact?]	5.9	-2.2	-0.8
Cc1ccc2cc(C#N)c(N3CCN(C)CC3)nc2c1	23.8	0.6	-3.0	97.8	-0.6	18.6
Cc1nn(-c2ccccc2)c2nc(N)c(C#N)c(-c3ccc(F)cc3)c12	2.4	13.2	13.3	215.0*[fluorescence artefact?]	0.0	-17.9
Cc1cc(C)c(Nc2cc(S(=O)(=O)O)c(N)c3c2C(=O)c2ccccc2C3=O)c(C)c1	x	x	x	x	-0.8	x
COc1ccc(/C(C)=N/NC(=O)c2nc(C)cc(C)n2)cc1	6.1	-2.5	-7.4	83.9	2.5	7.0
Oc1ccc(CNCc2ccccc2)c2cccnc12	12.4	x	x	x	x	x
N[C@@H](Cc1ccnnc1)C(=O)O	-7.9	x	x	x	x	x
O=C(O)C/C=C/CC(=O)O	-7.0	x	x	x	x	x
C[N+]1(C)CCO[C@](O)(c2ccccc2)C1	1.9	x	x	x	x	x
Cc1ccc(C(=O)CSC2=C(C#N)C(c3ccco3)CC(=O)N2)c(C)c1 (centres undefined)	7.8	63.7*	60.3*	69.0	-3.0	1.5
CCOC(=O)c1sc(C)c2c(=O)n(CC(=O)c3ccc(Br)cc3)nnc12	0.5	58.6*[fluorescence artefact?]	-1.9	111.7	1.1	-12.1
CC(=O)Nc1ccc(-n2c(C)nc(=O)c(-c3ccccc3)c2C)cc1	2.1	-7.1	-3.6	107.0	11.0*	-7.6
O=C(O)c1ccccc1/C=N/N=C1c2ccccc2-c2ccccc21	62.3*	x	x	x	x	x
CCN(CC)C(=O)C1CC(=O)N(c2ccc(F)c(Cl)c2)C1 (centres undefined)	-16.4	66.9*[fluorescence artefact?]	4.4	101.3	-0.9	16.1
CC(C)(C)NC(=O)Cc1ccc(S(=O)(=O)N2CCCC2)s1	-2.7	39.5	57.9*[fluorescence artefact?]	54.0	-2.3	15.0
Cc1cc(C)c[n+](-c2nc([O-])sc2C=O)c1	x	x	x	x	-1.7	x

Screens as filed in PubChem BioAssay.
